# Whole data set: some 33,000 sequences, median “E-score (-0.5 to 0.5)” near -0.0059, cut for the highest 2% near 0.26. The sample holds the highest values, similar sequences and a random draw of the others, so the mix is not that of the screen.
# Target: T1, Cin5 (UniProt P40917)
# T1 sequence: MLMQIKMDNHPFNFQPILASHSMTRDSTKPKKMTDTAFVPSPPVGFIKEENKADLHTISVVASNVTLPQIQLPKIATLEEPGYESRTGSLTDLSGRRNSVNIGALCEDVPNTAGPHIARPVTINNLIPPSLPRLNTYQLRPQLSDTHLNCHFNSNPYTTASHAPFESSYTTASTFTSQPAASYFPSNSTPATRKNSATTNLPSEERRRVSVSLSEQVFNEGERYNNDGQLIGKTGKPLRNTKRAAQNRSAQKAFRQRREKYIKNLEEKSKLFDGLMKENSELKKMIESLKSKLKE
# Test: PBM E-score (8-mer binding enrichment) (E-score (-0.5 to 0.5)); higher = stronger / more preferred TF binding
# Details: protein concentration: 100 nM; construct: GST-full length
# Method in brief: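 E-scores (a modified Wilcoxon-Mann-Whitney statistic) were assigned by the Universal PBM Analysis Suite to every ungapped eight-base word pooled with its reverse complement. The input came from universal all-10-mer Agilent arrays made double-stranded by primer extension and probed with GST-tagged yeast transcription factors at about 100-200 nM. Fluorescent anti-GST detected bound protein, and masliner normalised the scans.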
row,Sequence,PBM E-score
1,AAGGGTGA,-0.0502
2,ATTAAATC,0.205
3,CTCGAGAA,-0.0673
4,ATACAACC,0.0923
5,TACCCATA,0.0256
6,AATATTCA,0.24
7,GGGATTAA,0.23
8,CGTGCCGA,-0.115
9,ATTATTAG,0.0574
10,TTTATAAA,0.259
11,ACTAATAC,0.26
12,AATGCGGT,-0.0647
13,AAGCAATC,0.165
14,ATATTAAA,0.35
15,CCCACACG,0.0465
16,GCGCACGC,-0.12
17,ATTGTCTA,0.273
18,TAAGCGTA,0.126
19,CTCCAGGA,-0.221
20,AGATTCTC,0.0336
21,CAAATATC,0.282
22,GACCGCCC,-0.161
23,GTACGTAA,0.397
24,GCTCCCGA,-0.217
25,ATGATATA,0.166

row,Sequence,PBM E-score
1,GTGGAATA,0.193
2,CCTCAATA,-0.0429
3,ATATATTG,0.088
4,ATAGCTTA,0.154
5,ATCGGAAC,0.267
6,AATGGCTC,0.0552
7,GATCAACA,-0.0699
8,AACGCGAA,0.281
9,CTCTGAGC,-0.2
10,TGCCCTAA,-0.0446
11,AGTGAGTG,-0.0867
12,TAGTAATA,0.27
13,GAGCGGGA,-0.0794
14,TAATGATA,0.298
15,ATAGCCAC,-0.0146
16,AATGTCAA,0.176
17,ACTATAGT,0.174
18,AGTATTAC,0.27
19,AATGGCAC,0.00736
20,TAAGCAGA,0.306
21,GCACGTAA,-0.00694
22,GCTAAGCA,0.0676
23,ACATTAAA,0.152
24,AGATTGAA,0.0552
25,CAAGACGA,-0.0306

row,Sequence,PBM E-score
1,AACCCAAC,0.17
2,AAGTATAA,0.216
3,ATGATATG,0.289
4,GATTCACA,0.0537
5,CATTAGTA,0.188
6,GTGACATA,0.303
7,ATCTAGAC,-0.125
8,GAATAATC,0.221
9,GCACCGGC,-0.178
10,AGGTAAGC,0.321
11,CTTATGAA,0.0936
12,GATATATA,0.266
13,TAATAGTA,0.228
14,AGGTAATA,0.296
15,GTGCTCGA,-0.0887
16,GCGTGGAA,0.106
17,GTTGCGTA,0.068
18,ATGACTTA,0.149
19,ACGATTAC,0.295
20,TAAATGAA,0.129
21,CACACACA,0.0837
22,CAATGGTG,-0.161
23,ATTCTTAG,-0.0605
24,GATCATAA,0.241
25,ATGTACAT,0.205

row,Sequence,PBM E-score
1,AAGGGAGT,-0.285
2,GGGGTGTA,-0.208
3,ATGATGTC,0.233
4,ATTTCGAA,0.188
5,CATCAAAC,0.0949
6,ACGGCGTC,-0.0496
7,CGTGAGTA,0.0731
8,CCAAAGAC,-0.185
9,AGACTTAA,-0.139
10,AAAGCGCA,-0.0252
11,CACCCGGC,-0.351
12,AAGCAACA,0.162
13,CTTACCTA,0.32
14,ATAAATTC,0.0845
15,GACGTCCC,-0.0301
16,TATATAAA,0.283
17,CTTTTGGA,-0.0744
18,GTCATATA,0.168
19,GTTATCAA,0.0472
20,GTGGAAGA,-0.192
21,GGCTCCAA,-0.169
22,TAATATTA,0.368
23,CCTTGAGC,-0.155
24,TAATACGA,0.12
25,AGATATTA,0.168

row,Sequence,PBM E-score
1,CCACTAAC,0.0063
2,CTCGACGC,0.0204
3,GATCTGGA,-0.125
4,ATTAAAAA,0.162
5,GTAATTAC,0.175
6,GGACCTGA,-0.107
7,CGTGTAAA,-0.142
8,GTAGTCAC,-0.185
9,CTAGCTTA,0.256
10,AGTACGTG,-0.096
11,ACGTATCA,0.156
12,GAAATTAA,0.273
13,CTGTAAGC,0.0794
14,ATTAACAC,0.271
15,AGAAGCGC,0.0405
16,CAAAAAGG,-0.138
17,CATAAGCC,0.245
18,CGTCTCTA,-0.21
19,CTTACTTA,0.25
20,CATGATAG,0.0148
21,ATTATGCA,0.118
22,CAACGTAA,0.204
23,CCCTAGAC,-0.112
24,CTTGATTA,0.222
25,ATTGATTA,0.317

row,Sequence,PBM E-score
1,CCTCACAG,0.0094
2,CCCGCGCG,0.138
3,AGCTAGGC,-0.14
4,CTGATTTA,0.0451
5,CAAGCAAG,-0.103
6,GCAATTTA,0.137
7,CTCTTACA,0.0444
8,CAGACAAC,0.0843
9,CTCGCAAA,-0.0438
10,CAGTAACC,-0.021
11,AATAGTAA,0.27
12,AAAATCGC,0.0818
13,TACCTTCA,-0.0369
14,AATGATTA,0.335
15,TGGCCTAA,-0.0968
16,ATCAGTTG,0.209
17,GTATTATA,0.267
18,GTGTTGTA,0.0125
19,GAACATAA,0.198
20,GCGTCCAC,-0.283
21,ACATAATC,0.445
22,ACTATAGG,-0.0568
23,ACCCCTCT,-0.17
24,ATATTTTC,0.31
25,TGGAGCCA,-0.184

row,Sequence,PBM E-score
1,AATAAATT,0.19
2,AGAGGAGC,-0.233
3,GAGGGGGA,-0.324
4,CAAATATG,0.117
5,AGTATATG,0.183
6,CCCACCCC,0.24
7,CGGAGACC,-0.167
8,ATTAACTA,0.272
9,GTATCCAC,-0.00124
10,GGGACCAC,-0.174
11,ATAGTGTC,0.0674
12,GTCTATTA,0.0891
13,CACGTCGC,-0.119
14,CTGTAGCA,-0.13
15,ACTTACGA,0.207
16,CTTATTCC,0.117
17,ATTATAAA,0.195
18,CTAAGCAG,0.042
19,TATGTAAA,0.286
20,ACACGTAG,-0.151
21,CTTGCGTC,-2e-05
22,CATAATAA,0.0985
23,ATACTCAA,0.204
24,GCTCTTAA,-0.0595
25,AAGTCAGC,0.293

row,Sequence,PBM E-score
1,ACAACTTA,0.184
2,ATCTAATC,0.306
3,GTTAGTTA,0.225
4,CCCTAAGC,-0.145
5,CGTACATA,0.191
6,ATAGGCAA,0.157
7,ATCAATAG,0.0422
8,CGGAAATC,0.137
9,AATACAAT,0.154
10,AGGATAGC,-0.064
11,ATCACGTA,0.269
12,ATTACATC,0.31
13,CCCTGTGC,-0.18
14,ATTATTTG,0.206
15,ACGAAGAA,0.284
16,CTATTCCA,0.215
17,AGACAATC,0.112
18,ATGGAACA,-0.0505
19,GTTGTCTA,0.114
20,CAAGCAGA,0.0983
21,CCGCTTAC,0.334
22,TATATAGA,0.238
23,AAAACTAA,0.275
24,ATAAATAG,0.102
25,CTCGACCC,-0.157

row,Sequence,PBM E-score
1,CGGGCCCC,-0.12
2,TCTTAGAA,0.0741
3,ATGTAATA,0.361
4,ATATAACA,0.284
5,AATTTATA,0.249
6,CATGTTGC,-0.00801
7,AATTATGT,0.304
8,ATAAGAAA,0.156
9,CGGGAACG,-0.00694
10,ACAATAAT,0.267
11,TTAATTAA,0.183
12,GAATAAAA,0.0288
13,ATAGTTGA,0.121
14,ATAATTTA,0.332
15,CTACTCAG,-0.0922
16,GCTTACAA,0.248
17,ATTGTCTC,-0.017
18,TAATAACA,0.146
19,GGTTACGA,0.0792
